Test systems include HCT-15 colon; HT29 colon; SNB-75 CNS; SNB-19 CNS; U251 CNS; PC-3 prostate; SK-MEL-5 melanoma; UACC-62 melanoma; LOX IMVI melanoma; SK-MEL-28 melanoma; SK-MEL-2 melanoma; EKVX NSCLC; SN12C renal; UO-31 renal; TK-10 renal; ACHN renal; CAKI-1 renal; CCRF-CEM leukemia; MOLT-4 leukemia; A498 renal.
Holding throughout (assay): NCI-60 one-dose screen, 48 h (100 = growth as untreated, 0 = no growth, -100 = all killed)
Details in all cases: 10 µM unless noted

About 83,000 compounds went through this panel and 20% of them were active in at least one assay; those are over-represented in the sample as a whole.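 96-well plates, one dose, 48 hours. Percent growth reported; active if below 10.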 Unmarked numbers belong to inactive results. Active and inactive are the calls of the source.

In the case of `C=C(c1ccc(C(=O)O)c(F)c1)c1cc2c(cc1C)C(C)(C)CCC2(C)C`, the growth with HCT-15 colon is 80.9%; in the test on HT29 colon it was 97.9%; in the test with SNB-75 CNS, 74.3%; in the test with SNB-19 CNS, 86.8%; in the test on U251 CNS it was 75.4%; with PC-3 prostate it was 72.5%. Further, the growth in the test on SK-MEL-5 melanoma is 74%; with UACC-62 melanoma, 83.5%; in the test with LOX IMVI melanoma, 93.9%; in the test with SK-MEL-28 melanoma, 89.9%; in the test with SK-MEL-2 melanoma it was 89.4%; with EKVX NSCLC, 75.6%. Moreover, the growth was 85.4% in the test on SN12C renal; 92.6% in the test on UO-31 renal; 102% with TK-10 renal; 79% in the test on ACHN renal; 81.4% with CAKI-1 renal; 86.8% with CCRF-CEM leukemia. In addition, the growth in the test on MOLT-4 leukemia was 82.4%.

Turning to `COc1cc(-c2ccc(-c3ccc(C(=N)N)cc3)s2)cc(OC)c1OC`, the growth is 58.9% in the test on HCT-15 colon; 8.4% (active) with HT29 colon; 64.8% in the test with SNB-75 CNS; 69.1% in the test on SNB-19 CNS; 26.2% with U251 CNS; 53.4% with PC-3 prostate. Besides, the growth with SK-MEL-5 melanoma was 55.3%; in the test on UACC-62 melanoma, 54.7%; in the test on LOX IMVI melanoma, 27.2%; with SK-MEL-28 melanoma, 77.3%; in the test with SK-MEL-2 melanoma it was 83.9%; in the test on EKVX NSCLC it was 75.4%. Besides, the growth is 71.4% in the test on SN12C renal; 79.3% in the test with UO-31 renal; 113% in the test on TK-10 renal; 91.1% with ACHN renal; 63.4% with CAKI-1 renal; 26.9% with CCRF-CEM leukemia. Moreover, the growth in the test on MOLT-4 leukemia is -2.06% (active).

Turning to `Oc1c(CN2CCC(N3CCOCC3)CC2)cc(Cc2cc(CN3CCC(N4CCOCC4)CC3)c(O)c3ncccc23)c2cccnc12`, the growth is 24% with HCT-15 colon; 30.2% in the test on HT29 colon; 56.9% with SNB-75 CNS; 29.3% in the test on SNB-19 CNS; 27.5% with U251 CNS; 13.1% in the test on PC-3 prostate. For the same compound, the growth in the test on SK-MEL-5 melanoma is 8.31% (active); in the test on UACC-62 melanoma, -6.33% (active); in the test with LOX IMVI melanoma, 1.05% (active); in the test on SK-MEL-28 melanoma, 45%; with SK-MEL-2 melanoma, 53.7%; in the test on EKVX NSCLC, 24.9%. The growth in the test with SN12C renal is 29.1%; with UO-31 renal it was 17.9%; in the test with TK-10 renal it was 42.3%; in the test on ACHN renal, 23.5%; in the test on CAKI-1 renal, 13.2%; in the test with CCRF-CEM leukemia, 12.6%. Moreover, in the test with MOLT-4 leukemia, the growth was 6.57% (active).

`COc1ccc(Oc2ccc(/C=C/C(=O)c3cc4ccccc4oc3=O)cc2)cc1`: the growth is 80.5% in the test with HCT-15 colon; 108% in the test with HT29 colon; 50.2% in the test with SNB-75 CNS; 91.7% in the test on SNB-19 CNS; 87% in the test with U251 CNS; 75.3% in the test on PC-3 prostate. Besides, the growth in the test with SK-MEL-5 melanoma is 92.7%; with UACC-62 melanoma it was 76.7%; in the test on LOX IMVI melanoma, 70.7%; with SK-MEL-28 melanoma, 98.6%; in the test with SK-MEL-2 melanoma it was 102%; in the test with EKVX NSCLC it was 94.5%. For the same compound, the growth in the test on UO-31 renal was 48%; in the test with TK-10 renal it was 147%; in the test on ACHN renal it was 91.3%; with CAKI-1 renal, 74.8%; in the test on A498 renal, 121%; with CCRF-CEM leukemia it was 28.1%. Also, in the test on MOLT-4 leukemia, the growth was 57.9%.

For the compound `COc1ccc(C2CC(c3ccccc3)=NN2C(=O)c2cc(OC)c(OC)c(OC)c2)cc1O` (stereo not drawn), the growth with HCT-15 colon was 16.2%; with HT29 colon, 36%; in the test with SNB-75 CNS, 34.7%; with SNB-19 CNS, 47.3%; in the test with U251 CNS, 20.6%; in the test on PC-3 prostate, 22.5%. Also, the growth is 22.4% in the test with SK-MEL-5 melanoma; 25.9% in the test with UACC-62 melanoma; 42.9% in the test with LOX IMVI melanoma; 64.9% in the test on SK-MEL-28 melanoma; 76.5% in the test with SK-MEL-2 melanoma; 46.7% in the test on EKVX NSCLC. Besides, the growth in the test on SN12C renal was 37.5%; with UO-31 renal it was 30.3%; in the test on TK-10 renal it was 63.2%; in the test with ACHN renal it was 37.5%; in the test on CAKI-1 renal, 52.9%; with A498 renal, 17.3%. Further, the results for the growth in the test with CCRF-CEM leukemia and with MOLT-4 leukemia were 17.9% and 18.9%, respectively.

As to `Cc1ncc(C(=O)Nc2ccc(CN3CCN(C)CC3)c(C(F)(F)F)c2)cc1C#Cc1cnc(N)c2ccc(C#N)cc12`, the growth is -77.4% (active) in the test with HCT-15 colon; -6.14% (active) with HT29 colon; -11.5% (active) in the test with SNB-75 CNS; 52% in the test with SNB-19 CNS; 19.9% in the test with U251 CNS; 11.7% in the test on PC-3 prostate. Besides, the growth with SK-MEL-5 melanoma was -79.7% (active); in the test on UACC-62 melanoma, -8.26% (active); in the test on LOX IMVI melanoma, -90% (active); in the test on SK-MEL-28 melanoma it was -55.9% (active); with SK-MEL-2 melanoma, -6.37% (active); in the test on EKVX NSCLC, 50.4%. The growth in the test with SN12C renal was 10.4%; in the test on UO-31 renal it was -24.4% (active); with TK-10 renal, 4.43% (active); in the test with ACHN renal, -79.6% (active); in the test with CAKI-1 renal, -72.6% (active); in the test with CCRF-CEM leukemia it was 3.7% (active). For the same compound, in the test with MOLT-4 leukemia, the growth is 8.65% (active).

As to `O=C1Nc2ccccc2/C1=N/N1C(=O)CN(CCCl)C1=O`, the growth in the test on HCT-15 colon is 105%; in the test with HT29 colon it was 99.1%; in the test on SNB-75 CNS, 86.8%; in the test with SNB-19 CNS, 97.1%; in the test with U251 CNS it was 102%; in the test with PC-3 prostate it was 99%. Besides, the growth in the test on SK-MEL-5 melanoma was 97.5%; in the test on UACC-62 melanoma, 90.5%; in the test with LOX IMVI melanoma it was 100%; in the test with SK-MEL-28 melanoma it was 111%; in the test on SK-MEL-2 melanoma it was 103%; in the test on EKVX NSCLC, 102%. The growth in the test on SN12C renal is 94.2%; in the test with UO-31 renal it was 86%; in the test on TK-10 renal it was 102%; with ACHN renal, 107%; in the test with CAKI-1 renal, 89.1%; with CCRF-CEM leukemia, 99.3%. For the same compound, the growth with MOLT-4 leukemia was 99.9%.

As for `CCN(CC)CCCNc1cc(OC)c(OC)c2cccnc12`, the growth was 72% with HCT-15 colon; 83.7% in the test with HT29 colon; 102% in the test with SNB-75 CNS; 63.5% in the test with SNB-19 CNS; 52.6% with U251 CNS; 54.8% with PC-3 prostate. Moreover, the growth with SK-MEL-5 melanoma was 62.4%; in the test with UACC-62 melanoma it was 60.6%; with LOX IMVI melanoma it was 34.2%; in the test with SK-MEL-28 melanoma it was 93.8%; with SK-MEL-2 melanoma, 88.1%; in the test on EKVX NSCLC, 100%. Moreover, the growth was 57.3% in the test on SN12C renal; 46.6% in the test with UO-31 renal; 98.9% with TK-10 renal; 42.3% with ACHN renal; 52.5% in the test with CAKI-1 renal; 74.6% with CCRF-CEM leukemia. Besides, in the test on MOLT-4 leukemia, the growth was 52.8%.

(Values after PubChem BioAssay (NCI).)
